Measurements as given in PubChem BioAssay AID1159580 (chemical genetic matrix, 2015).
“And” between values parts separate entries of the source, which are not always exact repeats. Equal values may be shown once. The campaign covered roughly 5,500 compounds. About 2,000 (36%) were called active. Inconclusive results (about 18%) are left out. No stated cut-off is given here; in the data, active means normalized growth mostly below about 0.91 (no sharp cut-off); inconclusive means no clear call, values can overlap the other calls; inactive means mostly above about 0.92. Some of the results follow.

Experiment: chemical genetic growth profiling, strain panel (AID 1159580);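 further: tested at 20 µM; growth read once vehicle control cultures reached saturation at 30 °C; 1 = growth at the plate median or of vehicle wells; lower values mean less growth of the strain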
Conditions: S. cerevisiae deletion strains, growth OD

Measured: normalized growth

CCCc1cc(=O)[nH]c(=S)[nH]1
inactive: locus YAL013W, strain DEP1, active compounds read low 1.02 | locus YAL021C, strain ccr4, active compounds read low 1.02 | locus YAL026C, strain drs2, active compounds read low 1.03 | locus YAL030W, strain snc1, active compounds read low 1.02 | locus YBL061C, strain skt5, active compounds read low 1.03 | locus YBR009C, strain hhf1, active compounds read low 1.02 | locus YBR021W, strain FUR4, active compounds read low 0.987 | locus YBR023C, strain chs3, active compounds read low 1.02 | locus YBR171W, strain sec66, active compounds read low 1.04 | locus YBR229C, strain ROT2, active compounds read low 1 | locus YBR231C, strain swc5, active compounds read low 1 | locus YBR279W, strain paf1, active compounds read low 0.988 | locus YCL011C, strain gbp2, active compounds read low 1.01 | locus YCL016C, strain dcc1, active compounds read low 1.01 | locus YCL029C, strain bik1, active compounds read low 0.994 | locus YCL069W, strain vba3, active compounds read low 1.02 | locus YCR088W, strain abp1, active compounds read low 1.01 | locus YDL005C, strain med2, active compounds read low 1.03 | locus YDL035C, strain GPR1, active compounds read low 1.01 | locus YDL040C, strain nat1, active compounds read low 1.01 | locus YDL074C, strain BRE1, active compounds read low 1.03 | locus YDL101C, strain DUN1, active compounds read low 1.01 | locus YDL134C, strain PPH21, active compounds read low 1.01 | locus YDL185W, strain tfp1, active compounds read low 1.02 | locus YDL192W, strain arf1, active compounds read low 1 | locus YDR001C, strain nth1, active compounds read low 1.01 | locus YDR069C, strain doa4, active compounds read low 1.01 | locus YDR101C, strain arx1, active compounds read low 0.985 | locus YDR137W, strain rgp1, active compounds read low 1.02 | locus YDR150W, strain NUM1, active compounds read low 1.01 | locus YDR159W, strain sac3, active compounds read low 0.995 | locus YDR162C, strain NBP2, active compounds read low 1.02 | locus YDR195W, strain ref2 0.999 | locus YDR297W, strain sur2, active compounds read low 1.01 | locus YDR318W, strain mcm21, active compounds read low 0.985 | locus YDR334W, strain swr1, active compounds read low 1.03 | locus YDR335W, strain msn5, active compounds read low 1.01 | locus YDR388W, active compounds read low 0.989 | locus YDR392W, strain spt3, active compounds read low 0.997 | locus YDR502C, strain sam2, active compounds read low 0.989 | locus YEL003W, strain gim4, active compounds read low 1.01 | locus YEL037C, strain rad23, active compounds read low 1.03 | locus YEL061C, strain CIN8 (second series), active compounds read low 1.03 | locus YEL061C, strain CIN8, active compounds read low 1.01 | locus YER015W, strain faa2, active compounds read low 1.01 | locus YER016W, strain bim1, active compounds read low 1 | locus YER110C, active compounds read low 0.991 | locus YER111C, strain swi4, active compounds read low 1 | locus YER155C, strain BEM2 (second series), active compounds read low 1.04 | locus YER155C, strain BEM2, active compounds read low 1.01 | locus YER167W, strain BCK2, active compounds read low 1.01 | locus YFR010W, strain ubp6, active compounds read low 1.02 | locus YGL078C, strain dbp3, active compounds read low 0.996 | locus YGL086W, strain mad1, active compounds read low 0.987 | locus YGL167C, strain pmr1, active compounds read low 1.02 | locus YGL173C, strain kem1, active compounds read low 1.04 | locus YGL227W, strain vid30, active compounds read low 1.03 | locus YGL240W, strain doc1, active compounds read low 1 | locus YGL248W, strain PDE1, active compounds read low 1.01 | locus YGL253W, strain hxk2, active compounds read low 0.995 | locus YGR078C, strain PAC10, active compounds read low 1 | locus YGR135W, strain pre9, active compounds read low 0.994 | locus YGR229C, strain SMI1, active compounds read low 1.02 | locus YGR252W, strain gcn5, active compounds read low 0.901 | locus YHR013C, strain ard1, active compounds read low 1.09 | locus YHR027C, strain rpn1, active compounds read low 1.01 | locus YHR030C, strain SLT2, active compounds read low 1.02 | locus YHR079C, strain IRE1 (second series), active compounds read low 0.983 | locus YHR079C, strain IRE1, active compounds read low 1.03 | locus YHR094C, strain hxt1, active compounds read low 0.993 | locus YHR129C, strain ARP1, active compounds read low 1.02 | locus YHR142W, strain chs7, active compounds read low 1.05 | locus YHR200W, strain rpn10, active compounds read low 1.01 | locus YIL066C, strain RNR3, active compounds read low 1 | locus YIL073C, strain SPO22, active compounds read low 0.955 | locus YIL125W, strain kgd1, active compounds read low 1 | locus YIR030C, strain dcg1, active compounds read low 0.998 | locus YJL092W, strain hpr5, active compounds read low 1.02 | locus YJL095W, strain BCK1 (second series), active compounds read low 1.02 | locus YJL095W, strain BCK1, active compounds read low 1.01 and 0.999 | locus YJL115W, strain asf1, active compounds read low 1.02 | locus YJL129C, strain trk1, active compounds read low 1.01 | locus YJL134W, strain LCB3, active compounds read low 1.01 | locus YJL154C, strain vps35, active compounds read low 1 | locus YJL164C, strain tpk1, active compounds read low 1.02 | locus YJL166W, strain qcr8, active compounds read low 1.04 | locus YJL168C, strain set2, active compounds read low 0.989 | locus YJL187C, strain SWE1 (second series), active compounds read low 1.01 | locus YJR043C, strain POL32, active compounds read low 1 | locus YJR066W, strain TOR1, active compounds read low 0.971
